# In PubChem BioAssay AID2384 (Southern Research Specialized Biocontainment Screening …, 2010):
# The campaign covered roughly 2,300 compounds. About 1,100 (48%) were called active. So high a share suggests a set chosen from earlier hits. The list shows a part of the results. Entries with a potency or affinity are not part of this list. Unmarked numbers belong to inactive results. How the calls were made is not given here.
# Experiment: inhibitors in S. typhi counter-screen strain, dose response, counter-screen for PhoP regulon inhibitor project, fluorescence, 4 h (AID 2384)
# Details: S. typhi GFP reporter counter-screen; series mostly up to 150 µM
row,SMILES,inhibition
1,CN(C)C(/C=C/Nc1ccc(F)cc1F)=C(C#N)C#N,inactive
2,CC(=O)Nc1cccc(NS(=O)(=O)Cc2ccc(Cl)cc2)c1,inactive
3,CC(=O)Nc1cccc(NC(=O)Nc2ccc(C)c(Cl)c2)c1,inactive
4,O=C(Cn1c(=O)oc2ccccc21)N1CCN(c2ccc(N3CCOCC3)nn2)CC1,inactive
5,CCn1c(SCC(=O)Nc2oc(-c3ccccc3)c(-c3ccccc3)c2C#N)nnc1-c1ccco1,inactive
6,O=C(O)Cn1c(=O)c2c3c(sc2n(Cc2ccccc2F)c1=O)CCCC3,inactive
7,O=C1CCCC(=O)N1c1ccc(N2CCOCC2)c([N+](=O)[O-])c1,inactive
8,Cc1cc(N2CCCCC2)c(F)cc1[N+](=O)[O-],inactive
9,Cc1cnc(NC(=O)CN2C(=O)C3CC=CCC3C2=O)s1 (stereo not given),inactive
10,O=C(Nc1ccccc1)c1ccc2nsnc2c1,inactive
11,Cc1ccccc1N1C(N)=NC(N)=NC1(C)C,inactive
12,COC(=O)C(NC(C)=O)(Nc1nc2c(s1)CCCC2)C(F)(F)F (stereo not given),inactive
13,Cc1[nH]c2ccccc2c1/C=C/c1nc2ccccc2c(=O)[nH]1,inactive
14,CCOC(=O)CSc1nc(-c2ccccc2)nc2ccccc12,inactive
15,COc1ccc(Nc2nnc(SCC3CCCO3)s2)cc1 (stereo not given),inactive
16,c1ccc2oc(-c3csc(NCC4CCCO4)n3)cc2c1 (stereo not given),inactive
17,O=S(=O)(c1ccccc1)c1nc(-c2cccs2)oc1NCC1CCCO1 (stereo not given),inactive
18,COc1ccc(CCn2c(=N)c(C(=O)NCC3CCCO3)cc3c(=O)n4ccccc4nc32)cc1 (stereo not given),inactive
19,COc1ccccc1Nc1nc(NCC2CCCO2)c2ccccc2n1 (stereo not given),inactive
20,COc1ccc(Cn2c(=N)c(C(=O)NCC3CCCO3)cc3c(=O)n4ccccc4nc32)cc1 (stereo not given),inactive
21,CC(=O)c1cccc(CN2CCN(C3CCCC3)C(CCO)C2)c1 (stereo not given),inactive
22,CCCC1(c2ccccc2)NC(=O)N(CC(=O)Nc2ccccc2C(F)(F)F)C1=O (stereo not given),inactive
23,O=C(NCC1CCCO1)c1cc2ccccc2oc1=O (stereo not given),inactive

row,SMILES,inhibition
1,Cc1cccn2c(=O)c3cc(C(=O)NCC4CCCO4)c(=N)n(C4CCCC4)c3nc12 (stereo not given),inactive
2,Cc1oc2nc(SCCCC(=O)NCCCO)nc(N)c2c1C,inactive
3,Cc1c(C(=O)O)c(-c2ccccc2)nn1-c1ccccc1,inactive
4,CCN(CC)C(=O)CNC(=O)Cc1ccc(Cl)cc1,inactive
5,O=C1c2ccccc2C(=O)N1CCCP(=O)(O)CCc1ccccc1,inactive
6,COc1ccc(/C=N/NC(=O)c2ccc3c(c2)OCO3)cc1,inactive
7,COc1ccc(N2CCN(C(CNC(=O)c3ccc4c(c3)OCO4)c3ccco3)CC2)cc1 (stereo not given),inactive
8,O=C(N/N=C\c1ccc(F)cc1)c1ccc(F)cc1,inactive
9,CCCCN1/C(=C/c2cccc[n+]2C)Sc2cc(NC(C)=O)ccc21,inactive
10,CC(Sc1nc2ccccc2o1)C(=O)O (stereo not given),inactive
11,O=C(CSc1nc2ccccc2o1)c1cc2ccccc2oc1=O,inactive
12,Cc1c(CC(=O)N2CCC(C(N)=O)CC2)c(=O)oc2cc3c(cc12)CCC1(CCCCC1)O3,inactive
13,O=C(/C=C/c1c(F)cccc1Cl)N1CCOCC1,inactive
14,COc1ccc2nc(Nc3ccccc3)sc2c1,inactive
15,CC1CCN(C(=O)COc2ccc(Nc3ccccc3)cc2)CC1,inactive
16,Cc1cc(N/N=C/c2ccc(F)cc2)nc(NCc2ccccc2)n1,inactive
17,O=C(Nc1ccc(N2CCOCC2)cc1)C1CCN(S(=O)(=O)c2ccccc2F)CC1,inactive
18,CCCCNC(=S)Nc1ccc([N+](=O)[O-])cc1,inactive
19,CCn1cc(C(=O)NCc2ccc3c(c2)OCO3)c(=O)c2cc(F)c(N3CCN(C(=O)c4ccco4)CC3)cc21,inactive
20,CCn1cc(C(=O)N[C@@H](C)C(=O)OC)c(=O)c2cc3c(cc21)OCO3,inactive
21,CCN(CC)S(=O)(=O)c1ccc2c(c1)c(C(=O)O)cn2C,inactive
22,O=C(c1cc2c(s1)-c1ccccc1OC2)N1CCc2ccccc2C1,inactive
23,Nc1c(-c2ccccc2)sc2ccc3ccccc3[n+]12,inactive

row,SMILES,inhibition
1,CN(Cc1ccccc1)S(=O)(=O)c1csc(C(N)=O)c1,inactive
2,Cc1ccc(C(C)C)c(OCCNC(=O)c2ccccc2O)c1,inactive
3,Cc1cccc(NC(=O)c2ccccc2Br)n1,inactive
4,CN1C(=O)c2ccc(NC(=O)C3CCCCC3)cc2C1=O,inactive
5,CC(=O)c1c(C)[nH]c(C(=O)OCC(=O)NCC(C)C)c1C,inactive
6,Cc1ccc(NC(=S)NCc2cccs2)cc1,inactive
7,O=C(NCCc1ccncc1)Nc1ccc(Cl)c(Cl)c1,inactive
8,O=C(O)CCSCc1ccccc1F,inactive
9,Cc1cc2cc(CNC(=O)C(C)Oc3ccccc3)ccc2n1C (stereo not given),inactive
10,COC(=O)c1cccc(C(=O)N2CCCC(CCC(=O)N(C)CCc3ccccn3)C2)c1 (stereo not given),inactive
11,COc1cccc(CNc2nn[nH]n2)c1OC,inactive
12,Fc1ccc(NC(=S)NCc2ccccc2Cl)cc1,inactive
13,COc1ccccc1CNC(=O)COC(=O)CCC(=O)c1cccs1,inactive
14,Cc1cc(=O)oc2cc(OCC(=O)NC3CCCC3)ccc12,inactive
15,COc1cccc(C(=O)Nc2cccc(SC)c2)c1,inactive
16,CSc1cccc(NC(=O)/C=C/c2ccco2)c1,inactive
17,CC(C)CCNC(=O)c1cc2c(s1)-c1ccccc1S(=O)(=O)C2,inactive
18,COC(=O)c1ccc(CSc2nc3ccccc3c(=O)n2-c2ccc(OC)c(OC)c2)o1,inactive
19,Cc1[nH]nc2c1C1(CCC3(CC1)OCCO3)C(C#N)=C(N)O2,inactive
20,Cc1ccsc1/C=N\NC(=O)c1ccc2c(c1)OCO2,29.4% [at 18.8 µM]
21,Cc1ccc2cc(-c3noc(C4CCCO4)n3)c(=O)[nH]c2c1 (stereo not given),inactive
22,Cc1[nH]c(=O)[nH]c(=O)c1S(=O)(=O)N1CCCC(C(=O)NCc2ccc3c(c2)OCO3)C1 (stereo not given),inactive
23,CCc1cccc2c(C=C(C#N)C#N)cn(CC(=O)N3CCCCCC3)c12,inactive

row,SMILES,inhibition
1,N#Cc1c(/N=C/c2cccs2)sc2c1CCCCC2,inactive
2,Cc1nc(NC2=NCN(CCCN3CCOCC3)CN2)nc2c(C)cccc12,inactive
3,COc1cccc(NC(=O)CN(C)C(C)C(=O)Nc2ccc(S(=O)(=O)N3CCOCC3)cc2)c1 (stereo not given),inactive
4,COc1cccc(CNC(=O)C2CCN(S(=O)(=O)c3ccc(C)cc3)CC2)c1,inactive
5,CC(C)Cc1c(O)nc(SCC(=O)Nc2ccc3c(c2)CCC3)[nH]c1=O,inactive
6,Nc1nc(SCC(=O)Nc2ccc3c(c2)CCC3)n[nH]1,inactive
7,CC(=O)c1ccc(NC(=S)NC(NC(=O)c2ccco2)C(Cl)(Cl)Cl)cc1 (stereo not given),inactive
8,N#CC(C(=O)C12CC3CC(CC(C3)C1)C2)c1nc2ccccc2[nH]1 (stereo not given),inactive
9,Cc1nn(-c2nc3ccccc3[nH]2)c(N)c1-c1ccccc1,inactive
10,CC(C)SCc1nc2ccccc2[nH]1,inactive
11,COc1cccc(CNS(=O)(=O)c2ccc3c(c2)NC(=O)CS3)c1,inactive
12,O=C(O)CC12CC3CC(C1)CC(n1ncc(NCC4CCCO4)c(Cl)c1=O)(C3)C2 (stereo not given),inactive
13,Cc1ccc(NC2=C(Cl)C(=O)OC2OC(=O)c2ccco2)c(C)c1 (stereo not given),inactive
14,O=C(NCc1nc2ccccc2[nH]1)c1ccc([N+](=O)[O-])cc1,inactive
15,CN(C)C(CNc1ccc([N+](=O)[O-])cc1C#N)c1ccccc1 (stereo not given),inactive
16,COc1ccc(C2=NN3C(C2)c2ccccc2OC3c2cccs2)cc1 (stereo not given),inactive
17,CCS(=O)(=O)N1CCN(C2CCC(c3ccccc3)CC2)CC1 (stereo not given),inactive
18,CNS(=O)(=O)c1cc(OC)ccc1OC,inactive
19,NC(=O)c1cc(C(=O)c2cccc(Cl)c2Cl)c[nH]1,inactive
20,CCOC(=O)COn1c(=O)c(-c2cccs2)[n+]([O-])c2ccccc21,inactive
21,CCOc1ccc(N2C(=O)S/C(=C\c3ccc(O)c(OC)c3)C2=O)cc1,inactive
22,c1ccn(-c2ccc(-c3ccn[nH]3)cc2)c1,inactive
23,CC(=O)Nc1nc(C)c(-c2csc(Nc3ccc(O)cc3)n2)s1,inactive

row,SMILES,inhibition
1,Cc1cc(C)c[n+](CC(=O)c2ccc(NC(=O)c3ccccc3)cc2)c1,inactive
2,Cc1cc(NS(=O)(=O)c2ccc(Nc3nc(-c4sc(NC(=O)c5ccccc5)nc4C)cs3)cc2)no1,inactive
3,CC(C)(C)n1nc2c(c1NC(=O)c1ccccc1)CS(=O)(=O)C2,inactive
4,COC(=O)Cn1c(=O)c(C)nc2ccccc21,inactive
5,Clc1ccc(Cn2cc(Br)cn2)cc1Cl,inactive
6,COCCn1nnnc1C(c1cccc(OC)c1OC)N1CCN(C2CCCCC2)CC1 (stereo not given),inactive
7,COc1cc2[nH]c(=O)n(Cc3ccc(C(=O)N4CCC(N5CCCCC5)CC4)cc3)c(=O)c2cc1OC,inactive
8,O=C1c2cccnc2C(=O)N1c1ccccc1-c1ccccc1,inactive
9,O=C(c1cccs1)N1CCN(S(=O)(=O)c2ccccc2)CC1,inactive
10,CC(C)(C)c1ccc(C(=O)NNC(=O)Cc2ccccc2)cc1,inactive
11,CC(C)(C)n1nc2c(c1NC(=O)c1cccs1)CS(=O)C2 (stereo not given),inactive
12,CCc1ccccc1NC(=S)N(Cc1cccc(C)c1)c1cccnc1,inactive
13,N=c1sc2c(n1Cc1ccccc1)CCCC2,inactive
14,N#Cc1c(-c2ccccc2)ccn(Cc2cccc(Cl)c2)c1=O,inactive
15,Nc1nc2n(n1)C(c1ccco1)CC(c1ccc(Cl)c(Cl)c1)N2 (stereo not given),inactive
16,Cc1ccc2nc3c(c(N)c2c1)CCN3C,inactive
17,O=C(CSc1nnnn1C1CCCCC1)N1CCCC1,inactive
18,Cc1cc(C)nc(NS(=O)(=O)c2ccc(N3C(=O)C4CC=C(Cl)CC4C3=O)cc2)n1 (stereo not given),inactive
19,Cc1ccc(NC(=O)C(=O)NCc2ccncc2)cc1,inactive
20,O=S(=O)(Nc1ncccn1)c1ccc(NC(=S)Nc2ccc(Cl)cc2)cc1,inactive
21,Fc1cccc(NC(=S)NCc2ccc(Cl)cc2)c1,inactive
22,CCOc1ccccc1NC(=O)Nc1ccncc1,inactive
23,COC(=O)Cc1ccc(NC(=S)NCc2ccc(Cl)cc2)cc1,inactive
